The full list was thinned out, with hits kept by preference.
Mito fusion yeast = qHTS Assay for Small Molecule Inhibitors of Mitochondrial Division or Activators of Mitochondrial Fusion. S. cerevisiae fusion-defective mutant growth rescue, CellTiterGlo 48 h. Potency, µM (top dose mostly 46.1 µM), for the others: at the top dose growth rescue (activation), most hits filed as activators. actives 0.23% (n = 320,000). AID 485298, 2010; also: potency is read from the fitted curve at half-maximal effect; % of control where 0% means no effect; nearly all actives have a fitted effect of over 45% in size
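Compounds are tested for their ability to restore growth of mitochondrial fusion-defective yeast strains at non-permissive 37C in YPEG medium over 48 hours. Viability is quantified by luciferase luminescence.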
LDHA inh = qHTS assay for inhibitors of human lactate dehydrogenase; activity change, % (values are at about 110 or 230 µM); purified LDHA, NADH/diaphorase-resazurin fluorescence; active compounds read low; actives 0.15% (n = 480,000); in the data active = activity change below about -30%; inconclusive = mostly about -25% to -30%;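 also: plate controls were DMSO wells for no effect and wells without enzyme for full effect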
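LDH5 2 nM; NADH 0.06 mM, pyruvate 0.2 mM; 200 mM Tris pH 7.4, EDTA, Tween-20; 5 min RT. Detection: diaphorase 0.133 mg/mL + resazurin 37 µM, fluorescence ex540/em590 at 0 and 20 min; normalized to enzyme-free and DMSO wells.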
ClpP mod = qHTS Assay for Activators of ClpP; purified B. subtilis ClpP, FRET peptide cleavage, 20 min; Potency, µM (highest dose often 57.5 µM), without a hit: at the top dose activity change, negative = active; actives 1.9% (n = 340,000); active = well fitted falling curve with a large enough effect; inconclusive = small, poorly fitted or top-dose-only effect; inactive = no such curve, though single readings can be large or run the other way; also: potency is read from the fitted curve at half-maximal effect; the source files actives as falling curves though it sought activators and does not explain the sign; nearly all actives have a fitted effect of over 65% in size
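FRET quenching reversal measured ClpP activation: 10 microg/mL B. subtilis ClpP at pH 8 with the FRET-FV decapeptide, read at 430 nm after 320 nm excitation. The 20-min minus 0-min signal was scaled between DMSO/no-enzyme wells and ADEP (5.8 microM final).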
ASM inhibitor = Inhibitors of Secretory Acid Sphingomyelinase (S-ASM): qHTS. actives 0.006% (n = 340,000). Sphingomyelin phosphodiesterase (Homo sapiens), P17405. Potency, µM (top dose mostly 57.5 µM), for the others: top-dose activity change, negative = inhibition, actives largely listed as inhibitors. placental ASM, HMU-PC fluorogenic substrate, 60 min; also: potency is read from the fitted curve at half-maximal effect
Target sequence (P17405 47-631 limits assumed): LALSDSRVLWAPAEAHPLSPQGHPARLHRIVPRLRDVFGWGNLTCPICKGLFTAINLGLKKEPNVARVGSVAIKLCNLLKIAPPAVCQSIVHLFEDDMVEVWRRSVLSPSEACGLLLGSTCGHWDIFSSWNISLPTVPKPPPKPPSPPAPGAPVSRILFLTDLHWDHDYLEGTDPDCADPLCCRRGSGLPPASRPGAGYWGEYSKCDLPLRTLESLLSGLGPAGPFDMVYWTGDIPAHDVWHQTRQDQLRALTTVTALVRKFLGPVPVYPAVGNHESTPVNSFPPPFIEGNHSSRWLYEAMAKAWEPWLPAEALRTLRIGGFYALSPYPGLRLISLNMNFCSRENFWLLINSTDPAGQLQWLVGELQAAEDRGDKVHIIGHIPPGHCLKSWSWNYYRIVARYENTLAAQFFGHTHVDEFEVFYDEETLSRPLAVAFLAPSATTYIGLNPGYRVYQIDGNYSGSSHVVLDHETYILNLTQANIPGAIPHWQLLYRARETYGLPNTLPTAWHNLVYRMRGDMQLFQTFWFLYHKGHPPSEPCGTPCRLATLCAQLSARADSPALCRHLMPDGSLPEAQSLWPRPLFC
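Fluorescence read-out (Ex 386 nm, Em 447 nm) after stopping the reaction at pH 10. Enzyme: ASM from human placenta; substrate HMU-PC0, 9 uM final; 60 min, 37 °C. Compound preincubation 10 min, ambient temperature.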
IDH1 R132H inh = qHTS for Inhibitors of mutant isocitrate dehydrogenase 1 (IDH1): qHTS. Isocitrate dehydrogenase [NADP] cytoplasmic (Homo sapiens), O75874. IDH1-R132H enzyme, NADPH consumption, diaphorase/resazurin fluorescence. Potency, µM (highest dose often 76.6 µM), for inactives: top-dose activity change, negative = inhibition, actives largely listed as inhibitors. actives 0.093% (n = 390,000). AID 602179, 2012; also: potency is read from the fitted curve at half-maximal effect; % is scaled to controls: 0 for no effect and ±100 for the full control effect; nearly all actives have a fitted effect of over 65% in size
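IDH1-R132H (0.5 ug/mL) preincubated 30 min with compound, then NADPH (0.016 mM) and alpha-KG (2 mM) added; 80 min at RT, pH 7.5. Remaining NADPH coupled via diaphorase/resazurin to fluorescence (540/590 nm); concentration-response curves normalized to no-enzyme control.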
RGS4 inhibitor = Inhibitors of Regulator of G Protein Signaling (RGS) 4: qHTS. Potency, µM (top dose mostly 114 µM), inactives show top-dose activity change, negative = inhibition, hits mostly inhibitors. Transcreener GDP fluorescence polarization, RGS4-accelerated GTP hydrolysis. actives 0.039% (n = 390,000); also: potency is read from the fitted curve at half-maximal effect; % is scaled to controls: 0 for no effect and ±100 for the full control effect; nearly all actives have a fitted effect of over 75% in size
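MLSMR compounds (23 nl, pin-transferred) preincubated 10 min at room temperature with a 500nM (2x) first reagent, then RGS4 at 900nM (2x) plus Transcreener GDP mix added; fluorescence polarization (620/688 nm) read before and after 90 min at 30 °C.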
* = called active by the depositor; [ ] = dose if it differs, or a comment. Unless noted, calls follow the shape of the dose curve; as a rule, active = well fitted curve in the direction sought with a large enough effect; inconclusive = small, poorly fitted or top-dose-only effect, or another doubt; inactive = no such curve, though single readings can be large; an effect the other way counts as inactive or inconclusive.

Screening COCCn1cc(C(=O)NCc2cccs2)c2c3ccccc3n(C)c2c1=O returned Mito fusion yeast 4%, LDHA inh -2, ClpP mod 20µM*, ASM inhibitor 3%, IDH1 R132H inh 3% and RGS4 inhibitor -6%.
Cc1cc(C)c2c(N)c(C(=O)c3ccccc3)oc2n1 was read as Mito fusion yeast -6%, LDHA inh 1, ClpP mod -3%, ASM inhibitor 2%, IDH1 R132H inh 8% and RGS4 inhibitor -2%.
Screening COc1ccccc1-n1c(-c2ccc(NS(C)(=O)=O)cc2)n[nH]c1=S returned Mito fusion yeast 2%, LDHA inh -12, ClpP mod 28µM*, ASM inhibitor 3%, IDH1 R132H inh 2% and RGS4 inhibitor -5%.
CCN(CC)S(=O)(=O)c1ccc(Oc2ccc3ccccc3c2)nc1 was read as LDHA inh 1.
For O=C1CCCC2=C1C(c1cccs1)n1nc(SCc3ccccc3F)nc1N2 (stereo not given) the results were Mito fusion yeast 6%, LDHA inh 5, ClpP mod inconclusive, ASM inhibitor 152%, IDH1 R132H inh 3% and RGS4 inhibitor -25%.
O=C(Nc1ccc(F)cc1)c1ccc(NC(=O)C2CCCO2)cc1 (stereo not given) was read as Mito fusion yeast -6%, LDHA inh -4, ClpP mod 1%, ASM inhibitor -1%, IDH1 R132H inh 1% and RGS4 inhibitor -1%.
Screening COc1ccc(-c2cc(C(=O)Oc3ccc([N+](=O)[O-])cc3)c3ccccc3n2)cc1 returned Mito fusion yeast 3%, LDHA inh -7, ClpP mod 28µM*, ASM inhibitor 26%, IDH1 R132H inh -1% and RGS4 inhibitor 10%.
COc1ccc(Cn2c(=O)c3c(nc(NCCO)n3C)n(C)c2=O)cc1 was read as Mito fusion yeast 1%, LDHA inh 0, ClpP mod 3.5µM*, ASM inhibitor 0%, IDH1 R132H inh 5% and RGS4 inhibitor 7%.
Screening O=c1cc(CN2CCN(c3ccccc3)CC2)c2cc(Cl)c(O)cc2o1 returned LDHA inh 18.
`CCOc1nc(-c2ccccc2)ccc1-c1noc(-c2cccs2)n1` gave Mito fusion yeast -1%, LDHA inh 1, ClpP mod 25µM*, ASM inhibitor -1%, IDH1 R132H inh 9% and RGS4 inhibitor -21%.
Screening COCCn1c(=O)[nH]c2cc(C(=O)NCCCN3CCN(c4ccc(F)cc4)CC3)ccc2c1=O returned Mito fusion yeast 1%, LDHA inh -13, ClpP mod 28µM*, ASM inhibitor 275%, IDH1 R132H inh 10% and RGS4 inhibitor 9%.
For Cc1cc(C)nc(N2CCCC(C(=O)NC3CCCC3)C2)n1 (stereo not given) the results were Mito fusion yeast 6%, LDHA inh 0, ClpP mod 22µM*, ASM inhibitor 3%, IDH1 R132H inh 7% and RGS4 inhibitor -27%.
For CCN(C(=O)c1ccco1)c1nc(-c2ccc(Br)cc2)cs1 the results were LDHA inh -4.
CC(C)N(C)S(=O)(=O)c1ccc(Cl)c(C(=O)N2CCCC2C(=O)O)c1 (stereo not given) was read as LDHA inh -1.
Screening Cc1nc(CN2CCN(CCOc3ccc(Cl)cc3)CC2)no1 returned LDHA inh -32*.
Screening CCOC(=O)C1CCN(C(=O)COC(=O)c2nn(C)c(=O)c3ccccc23)CC1 returned Mito fusion yeast -4%, LDHA inh 0, ClpP mod -4%, ASM inhibitor 1%, IDH1 R132H inh -5% and RGS4 inhibitor -2%.
Screening Cc1c(NC(=O)c2cccs2)cccc1-c1nc2ccccc2s1 returned Mito fusion yeast 16µM*, LDHA inh -4, ClpP mod -1%, ASM inhibitor -5%, IDH1 R132H inh 7% and RGS4 inhibitor -14%.
CC(C)=CC(=O)Nc1ccc(CC(=O)N2CCOCC2)cc1 was read as LDHA inh 0.
For Cc1ccc2nc(Cl)c3cc(C(=O)NCCCN4CCC(C)CC4)sc3c2c1 the results were LDHA inh 0, ClpP mod 0%, IDH1 R132H inh 0% and RGS4 inhibitor 1%.
Cc1ccc(S(=O)(=O)N(CC(=O)N/N=C/c2cccc(C)c2)c2cccc3cccnc23)cc1 was read as Mito fusion yeast 1%, LDHA inh -4, ClpP mod 25µM*, ASM inhibitor -5%, IDH1 R132H inh 10% and RGS4 inhibitor -23%.
Screening CCCC(=O)c1c[nH]c(C(=O)NCCCN2CCOCC2)c1 returned Mito fusion yeast -1%, LDHA inh 1, ClpP mod 25µM*, ASM inhibitor 0%, IDH1 R132H inh -2% and RGS4 inhibitor -10%.
`COc1ccc(OCc2ccc(-c3nc(C#N)c(N4CCN(c5cccc(Cl)c5)CC4)o3)o2)cc1` gave LDHA inh -1, ClpP mod 3.5µM*, IDH1 R132H inh -6% and RGS4 inhibitor -8%.
For COC(=O)c1ccc(C2CC(=O)Nc3c2cc(Br)c2ccccc32)cc1 (stereo not given) the results were LDHA inh -35*.
For Cc1c2c(nc3ccccc13)-c1ccccc1CC2 the results were LDHA inh -21.
Screening Nc1ncnc2c1ncn2[C@@H]1O[C@H](CN[S+](=O)([O-])NC(=O)c2cccc(-c3noc(-c4ccccc4F)n3)c2)[C@@H](O)[C@H]1O returned LDHA inh -2.
Screening COc1cccc(-n2c(SCC(N)=O)nnc2-c2ccco2)c1 returned Mito fusion yeast 1%, LDHA inh -7, ClpP mod 32µM*, ASM inhibitor 2%, IDH1 R132H inh 7% and RGS4 inhibitor 15%.

Source: PubChem BioAssay
